Results from the supplement of paper PMC11732987, “Enantioselective OTUD7B fragment discovery through chemoproteomics screening and high-throughput optimisation” (Communications Chemistry, 2025).

How the values were obtained:
Experiment in all cases: log2 ratio of Biotin-Ahx-Ub-VS probe labelling (fragment/DMSO); higher = less target engagement (more negative = stronger competition), active = hit call of the paper (q ≤ 0.05, log2 ratio ≤ -1)
Conditions in all cases: compound concentration: 200 uM; treatment time: 3 h
OTUD6B = target: T1, OTUD6B (UniProt Q8N6M0)
T1 sequence (whole entry): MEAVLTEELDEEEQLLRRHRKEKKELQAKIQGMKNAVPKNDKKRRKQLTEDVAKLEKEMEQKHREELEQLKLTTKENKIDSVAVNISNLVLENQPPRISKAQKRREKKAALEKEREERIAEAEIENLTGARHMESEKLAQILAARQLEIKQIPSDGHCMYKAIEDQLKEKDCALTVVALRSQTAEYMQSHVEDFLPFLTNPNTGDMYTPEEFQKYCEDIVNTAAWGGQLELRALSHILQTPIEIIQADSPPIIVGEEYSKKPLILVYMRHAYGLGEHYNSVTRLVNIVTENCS
Summary of the method: (§1)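 Average log2 ratios of fragment over vehicle were obtained by unpaired t-test from global-median-normalised Spectronaut label-free quantities. Proteins with ≥2 unique peptides were included. HEK293T lysate (495 µg per sample) was treated in triplicate with fragment at 200 µM or vehicle for 3 h, then with Biotin-Ahx-Ub-VS at 0.5 µM final for 1 h, and labelled DUBs were NeutrAvidin-enriched and run by diaPASEF LC-MS/MS.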

OTUD7B = target: T2, OTUD7B (UniProt Q6GQQ9)
T2 sequence (whole entry): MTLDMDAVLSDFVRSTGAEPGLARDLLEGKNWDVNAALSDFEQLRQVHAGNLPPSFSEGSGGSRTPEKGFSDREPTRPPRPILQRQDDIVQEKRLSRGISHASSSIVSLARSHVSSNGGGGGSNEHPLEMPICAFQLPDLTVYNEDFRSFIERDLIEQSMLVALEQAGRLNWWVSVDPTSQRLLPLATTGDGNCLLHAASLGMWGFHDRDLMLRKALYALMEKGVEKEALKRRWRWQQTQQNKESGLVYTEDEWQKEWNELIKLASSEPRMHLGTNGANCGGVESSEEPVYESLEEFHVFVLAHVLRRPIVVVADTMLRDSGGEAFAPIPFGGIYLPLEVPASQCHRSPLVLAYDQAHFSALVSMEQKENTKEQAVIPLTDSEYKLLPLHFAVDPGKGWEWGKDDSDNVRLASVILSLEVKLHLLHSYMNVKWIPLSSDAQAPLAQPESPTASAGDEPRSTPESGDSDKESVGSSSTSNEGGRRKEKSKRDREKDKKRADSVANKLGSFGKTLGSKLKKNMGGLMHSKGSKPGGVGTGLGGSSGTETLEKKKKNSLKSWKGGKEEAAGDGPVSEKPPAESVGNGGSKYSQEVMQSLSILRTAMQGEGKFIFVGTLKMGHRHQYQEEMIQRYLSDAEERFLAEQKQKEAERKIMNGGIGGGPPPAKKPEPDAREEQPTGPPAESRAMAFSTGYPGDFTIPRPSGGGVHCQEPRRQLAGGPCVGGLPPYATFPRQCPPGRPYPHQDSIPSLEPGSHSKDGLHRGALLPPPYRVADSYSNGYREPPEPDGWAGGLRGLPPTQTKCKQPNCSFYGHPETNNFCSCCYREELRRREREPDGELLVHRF
Summary of the method: as §1

PRPF8 = PRPF8 (UniProt Q6P2Q9)
Summary of the method: as §1

PSMD7 = target: T3, PSMD7 (UniProt P51665)
T3 sequence (whole entry): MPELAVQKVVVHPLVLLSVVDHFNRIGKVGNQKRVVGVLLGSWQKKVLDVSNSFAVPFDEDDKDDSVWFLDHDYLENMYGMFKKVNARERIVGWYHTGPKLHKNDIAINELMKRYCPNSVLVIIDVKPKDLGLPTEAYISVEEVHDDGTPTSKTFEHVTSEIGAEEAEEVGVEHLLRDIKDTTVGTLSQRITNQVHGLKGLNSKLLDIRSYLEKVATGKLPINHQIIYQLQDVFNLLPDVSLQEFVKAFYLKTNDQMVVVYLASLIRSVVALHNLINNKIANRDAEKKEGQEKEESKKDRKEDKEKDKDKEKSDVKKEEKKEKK
Summary of the method: as §1

UCHL1 = UCHL1 (UniProt P09936)
Summary of the method: as §1

UCHL3 = target: T4, UCHL3 (UniProt P15374)
T4 sequence (whole entry): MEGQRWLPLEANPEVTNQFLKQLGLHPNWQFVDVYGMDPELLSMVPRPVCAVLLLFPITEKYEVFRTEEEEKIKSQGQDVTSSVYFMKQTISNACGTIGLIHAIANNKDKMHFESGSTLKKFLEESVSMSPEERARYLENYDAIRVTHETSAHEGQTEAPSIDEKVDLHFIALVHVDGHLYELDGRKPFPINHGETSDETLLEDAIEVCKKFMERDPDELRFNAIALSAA
Summary of the method: as §1

UCHL5 = target: T5, UCHL5 (UniProt Q9Y5K5)
T5 sequence (whole entry): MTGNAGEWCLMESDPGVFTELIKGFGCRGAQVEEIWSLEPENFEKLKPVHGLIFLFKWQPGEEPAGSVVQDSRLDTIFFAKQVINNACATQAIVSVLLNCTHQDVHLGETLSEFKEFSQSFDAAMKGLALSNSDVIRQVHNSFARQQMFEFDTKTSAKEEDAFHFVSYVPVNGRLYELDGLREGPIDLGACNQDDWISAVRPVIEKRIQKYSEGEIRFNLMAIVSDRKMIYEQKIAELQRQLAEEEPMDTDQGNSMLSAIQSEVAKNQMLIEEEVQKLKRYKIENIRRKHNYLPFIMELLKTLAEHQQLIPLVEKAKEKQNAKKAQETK
Summary of the method: as §1

USP10 = USP10 (UniProt Q14694)
Summary of the method: as §1

USP15 = target: T6, USP15 (UniProt Q9Y4E8)
T6 sequence (whole entry): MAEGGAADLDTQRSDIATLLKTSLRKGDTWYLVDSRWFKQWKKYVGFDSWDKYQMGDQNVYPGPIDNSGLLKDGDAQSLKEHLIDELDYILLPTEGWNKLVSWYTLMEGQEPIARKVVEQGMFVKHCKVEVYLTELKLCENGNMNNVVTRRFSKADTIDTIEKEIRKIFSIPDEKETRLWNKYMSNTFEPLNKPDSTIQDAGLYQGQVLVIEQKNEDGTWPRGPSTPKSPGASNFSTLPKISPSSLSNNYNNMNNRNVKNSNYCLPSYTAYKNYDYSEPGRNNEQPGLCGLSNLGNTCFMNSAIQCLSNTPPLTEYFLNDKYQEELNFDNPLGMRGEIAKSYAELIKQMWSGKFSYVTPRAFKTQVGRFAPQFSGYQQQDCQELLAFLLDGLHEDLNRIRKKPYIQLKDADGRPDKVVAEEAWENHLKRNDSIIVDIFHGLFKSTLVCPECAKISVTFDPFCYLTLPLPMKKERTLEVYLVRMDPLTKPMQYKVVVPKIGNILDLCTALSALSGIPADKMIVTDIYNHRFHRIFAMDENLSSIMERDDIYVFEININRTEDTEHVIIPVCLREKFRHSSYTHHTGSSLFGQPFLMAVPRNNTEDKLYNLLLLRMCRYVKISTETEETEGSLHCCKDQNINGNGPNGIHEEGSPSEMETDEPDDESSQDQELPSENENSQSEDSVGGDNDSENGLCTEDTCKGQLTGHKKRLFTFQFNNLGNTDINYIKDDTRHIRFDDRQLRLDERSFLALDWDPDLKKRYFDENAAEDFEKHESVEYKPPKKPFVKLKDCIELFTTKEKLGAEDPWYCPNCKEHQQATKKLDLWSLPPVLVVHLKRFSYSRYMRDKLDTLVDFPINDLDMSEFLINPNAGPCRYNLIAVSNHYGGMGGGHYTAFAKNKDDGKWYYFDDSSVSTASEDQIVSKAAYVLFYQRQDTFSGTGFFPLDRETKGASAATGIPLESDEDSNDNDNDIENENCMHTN
Summary of the method: as §1

USP16 = USP16 (UniProt Q9Y5T5)
Summary of the method: as §1

Measured: log2 ratio of Biotin-Ahx-Ub-VS probe labelling

Sequence of USP10 (Q14694 whole entry): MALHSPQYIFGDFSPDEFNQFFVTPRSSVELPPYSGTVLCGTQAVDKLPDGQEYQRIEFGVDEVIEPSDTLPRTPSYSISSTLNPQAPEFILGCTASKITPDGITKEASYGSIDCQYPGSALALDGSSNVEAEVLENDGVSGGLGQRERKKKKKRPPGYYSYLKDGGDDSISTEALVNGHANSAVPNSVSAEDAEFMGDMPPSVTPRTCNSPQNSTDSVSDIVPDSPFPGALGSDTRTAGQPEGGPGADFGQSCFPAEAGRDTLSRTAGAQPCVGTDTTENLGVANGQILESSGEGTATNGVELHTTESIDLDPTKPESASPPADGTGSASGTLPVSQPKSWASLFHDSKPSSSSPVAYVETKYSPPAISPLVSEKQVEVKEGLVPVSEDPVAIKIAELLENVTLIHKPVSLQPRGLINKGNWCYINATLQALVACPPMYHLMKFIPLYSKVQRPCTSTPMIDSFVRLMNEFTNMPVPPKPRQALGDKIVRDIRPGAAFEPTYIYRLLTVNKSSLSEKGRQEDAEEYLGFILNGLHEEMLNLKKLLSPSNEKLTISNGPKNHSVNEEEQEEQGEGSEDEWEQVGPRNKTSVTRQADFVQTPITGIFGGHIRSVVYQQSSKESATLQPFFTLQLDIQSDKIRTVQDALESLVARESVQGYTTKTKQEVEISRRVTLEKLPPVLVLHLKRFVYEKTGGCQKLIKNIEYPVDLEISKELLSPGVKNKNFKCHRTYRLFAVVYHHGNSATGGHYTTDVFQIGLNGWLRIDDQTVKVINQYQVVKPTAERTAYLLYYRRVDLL
Sequence of USP16 (Q9Y5T5 whole entry, looked up): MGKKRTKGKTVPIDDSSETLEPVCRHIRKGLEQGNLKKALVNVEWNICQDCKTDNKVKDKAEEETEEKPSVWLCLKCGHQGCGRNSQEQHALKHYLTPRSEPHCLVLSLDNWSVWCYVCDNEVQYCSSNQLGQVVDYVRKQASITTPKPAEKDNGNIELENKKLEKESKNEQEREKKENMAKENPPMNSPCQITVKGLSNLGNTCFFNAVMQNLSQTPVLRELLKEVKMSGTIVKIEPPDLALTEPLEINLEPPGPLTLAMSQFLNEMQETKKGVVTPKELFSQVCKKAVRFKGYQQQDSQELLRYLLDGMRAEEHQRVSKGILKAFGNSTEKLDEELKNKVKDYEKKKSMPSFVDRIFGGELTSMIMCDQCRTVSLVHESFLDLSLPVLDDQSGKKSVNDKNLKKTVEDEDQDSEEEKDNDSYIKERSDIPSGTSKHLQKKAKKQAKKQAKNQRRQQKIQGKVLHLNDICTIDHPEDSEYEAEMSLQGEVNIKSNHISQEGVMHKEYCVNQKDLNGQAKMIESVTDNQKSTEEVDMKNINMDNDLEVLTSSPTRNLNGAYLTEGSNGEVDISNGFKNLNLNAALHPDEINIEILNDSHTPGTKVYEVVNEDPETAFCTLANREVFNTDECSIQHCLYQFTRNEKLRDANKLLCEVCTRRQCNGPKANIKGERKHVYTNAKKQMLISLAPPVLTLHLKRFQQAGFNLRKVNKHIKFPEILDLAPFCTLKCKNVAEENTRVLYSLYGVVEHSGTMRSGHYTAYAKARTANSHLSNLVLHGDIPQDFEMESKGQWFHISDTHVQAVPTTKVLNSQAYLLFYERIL
Sequence of UCHL1 (P09936 whole entry, looked up): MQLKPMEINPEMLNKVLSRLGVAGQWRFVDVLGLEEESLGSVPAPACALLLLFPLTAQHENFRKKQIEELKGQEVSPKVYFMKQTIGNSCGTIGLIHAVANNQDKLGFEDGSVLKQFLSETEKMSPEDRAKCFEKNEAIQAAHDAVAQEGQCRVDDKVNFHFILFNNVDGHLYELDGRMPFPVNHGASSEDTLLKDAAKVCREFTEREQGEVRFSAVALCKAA

Cc1nc(CN2CCCN(C(=O)CCl)CC2)no1.Cl
inactive: OTUD6B 0.121 | OTUD7B 0.0504 | PRPF8 0.0827 | PSMD7 0.166 | UCHL1 -0.971 | UCHL3 0.331 | UCHL5 -0.00418 | USP10 0.0299 | USP15 -0.0311 | USP16 -0.188
